{"source": "the supplement of paper PMC7411054", "test_in_all_cases": "lowest phenotypically active concentration; higher = less potent", "conditions_in_all_cases": "treatment time: 24 h", "key": {"[1]": {"system": "HepG2-ACTB-RAB5A", "procedure,_shortened": "(§1)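 After 24 h at 0.3, 1, 3 or 9 µM, with four wells per treatment, fifteen gene-edited A549, HepG2 and WPMY1 reporter lines carrying BFP, GFP and RFP/FusionRed were imaged live. Each well's live-cell features were expressed relative to solvent control wells. Deviation required ≥3 of 4 wells past the 95th percentile of control Euclidean distances, and reproducibility a median replicate Pearson correlation over the 95th percentile of non-replicates. Phenotypic activity rested on both.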"}, "[2]": {"system": "HepG2-GM130-SQSTM1", "procedure,_shortened": "as §1"}, "[3]": {"system": "HepG2-TUBA1B-RELA", "procedure,_shortened": "as §1"}, "[4]": {"system": "A549-TUBA1B-RELA", "procedure,_shortened": "as §1"}, "[5]": {"system": "A549-TP53BP1-CLTA", "procedure,_shortened": "as §1"}, "[6]": {"system": "WPMY1-TUBA1B-RELA", "procedure,_shortened": "as §1"}, "[7]": {"system": "HepG2-CANX-COX4", "procedure,_shortened": "as §1"}, "[8]": {"system": "HepG2-TP53BP1-CLTA", "procedure,_shortened": "as §1"}, "[9]": {"system": "WPMY1-TP53BP1-CLTA", "procedure,_shortened": "as §1"}}, "note": "Where a name gives a salt, the structure may show the parent alone.", "data": [{"smiles": "O=C(O)[C@H]1CCCC[C@H]1C(=O)N1CCc2ccccc2[C@H]1CN1C(=O)c2ccccc2C1=O", "values": [{"measurement": "lowest phenotypically active concentration", "setting": "[1]", "result": 9, "unit": "µM"}, {"measurement": "lowest phenotypically active concentration", "setting": "[2]", "result": 9, "unit": "µM"}, {"measurement": "lowest phenotypically active concentration", "setting": "[3]", "result": 9, "unit": "µM"}]}, {"smiles": "CCOc1nc(NC(=O)Cc2cc(OC)ccc2OC)cc(N)c1C#N", "values": [{"measurement": "lowest phenotypically active concentration", "setting": "[4]", "result": 9, "unit": "µM"}]}, {"smiles": "COc1cc(-c2cn(C)c(=O)c3cnccc23)c(OC)cc1CN(C)C", "values": [{"measurement": "lowest phenotypically active concentration", "setting": "[5]", "result": 9, "unit": "µM"}, {"measurement": "lowest phenotypically active concentration", "setting": "[1]", "result": 9, "unit": "µM"}, {"measurement": "lowest phenotypically active concentration", "setting": "[2]", "result": 9, "unit": "µM"}, {"measurement": "lowest phenotypically active concentration", "setting": "[3]", "result": 9, "unit": "µM"}, {"measurement": "lowest phenotypically active concentration", "setting": "[6]", "result": 9, "unit": "µM"}]}, {"smiles": "Cc1cc(C)c(C)c(S(=O)(=O)Nc2ccc(N3CC[C@H](C(=O)O)C3)c3ccccc23)c1C", "values": [{"measurement": "lowest phenotypically active concentration", "setting": "[2]", "result": 9, "unit": "µM"}]}, {"smiles": "S=c1[nH]cnc2nc[nH]c12", "note": "[mercaptopurine]", "values": [{"measurement": "lowest phenotypically active concentration", "setting": "[1]", "result": 9, "unit": "µM"}, {"measurement": "lowest phenotypically active concentration", "setting": "[7]", "result": 9, "unit": "µM"}, {"measurement": "lowest phenotypically active concentration", "setting": "[3]", "result": 9, "unit": "µM"}, {"measurement": "lowest phenotypically active concentration", "setting": "[6]", "result": 9, "unit": "µM"}]}, {"smiles": "C[C@@H]1CN(Cc2ccc(F)cc2)[C@@H](C)CN1C(=O)c1cc2c(C(=O)C(=O)N(C)C)cn(C)c2cc1Cl", "note": "[SCIO 469 hydrochloride]", "values": [{"measurement": "lowest phenotypically active concentration", "setting": "[1]", "result": 9, "unit": "µM"}, {"measurement": "lowest phenotypically active concentration", "setting": "[7]", "result": 1, "unit": "µM"}, {"measurement": "lowest phenotypically active concentration", "setting": "[8]", "result": 9, "unit": "µM"}, {"measurement": "lowest phenotypically active concentration", "setting": "[3]", "result": 9, "unit": "µM"}]}, {"smiles": "CC1=C(/C=C/C(C)=C/C=C/C(C)=C/C(=O)O)C(C)(C)CCC1", "note": "[isotretinoin]", "values": [{"measurement": "lowest phenotypically active concentration", "setting": "[7]", "result": "≤ 0.3", "unit": "µM"}, {"measurement": "lowest phenotypically active concentration", "setting": "[9]", "result": 3, "unit": "µM"}]}, {"smiles": "Clc1ccc(C(c2ccc(Cl)cc2)[n+]2ccn(CC(OCc3ccc(Cl)cc3Cl)c3ccc(Cl)cc3Cl)c2)cc1", "note": "(configuration not stated) [Calmidazolium chloride]", "values": [{"measurement": "lowest phenotypically active concentration", "setting": "[1]", "result": 3, "unit": "µM"}, {"measurement": "lowest phenotypically active concentration", "setting": "[3]", "result": 3, "unit": "µM"}, {"measurement": "lowest phenotypically active concentration", "setting": "[6]", "result": 3, "unit": "µM"}]}, {"smiles": "CC(C)N(CCCNC(=O)Nc1ccc(C(C)(C)C)cc1)C[C@H]1O[C@@H](n2ccc3c(N)ncnc32)[C@H](O)[C@@H]1O", "values": [{"measurement": "lowest phenotypically active concentration", "setting": "[1]", "result": 9, "unit": "µM"}, {"measurement": "lowest phenotypically active concentration", "setting": "[2]", "result": "≤ 0.3", "unit": "µM"}, {"measurement": "lowest phenotypically active concentration", "setting": "[8]", "result": 1, "unit": "µM"}, {"measurement": "lowest phenotypically active concentration", "setting": "[3]", "result": "≤ 0.3", "unit": "µM"}, {"measurement": "lowest phenotypically active concentration", "setting": "[6]", "result": 3, "unit": "µM"}]}, {"smiles": "CCOc1ccc2nc(S(N)(=O)=O)sc2c1", "note": "[ethoxzolamide]", "values": [{"measurement": "lowest phenotypically active concentration", "setting": "[2]", "result": 9, "unit": "µM"}]}, {"smiles": "CC(C)[C@@H](C)/C=C/[C@@H](C)[C@H]1CC[C@H]2C3=CC=C4C[C@@H](O)CC[C@]4(C)[C@H]3CC[C@]12C", "note": "[Ergosterine]", "values": [{"measurement": "lowest phenotypically active concentration", "setting": "[4]", "result": 9, "unit": "µM"}, {"measurement": "lowest phenotypically active concentration", "setting": "[2]", "result": 9, "unit": "µM"}]}, {"smiles": "COc1ccc(S(=O)(=O)ON=C2C=C(C)C(=O)C(C)=C2)cc1", "values": [{"measurement": "lowest phenotypically active concentration", "setting": "[4]", "result": 9, "unit": "µM"}, {"measurement": "lowest phenotypically active concentration", "setting": "[6]", "result": 9, "unit": "µM"}]}, {"smiles": "O=C(Nc1ccccc1)N1CCN(c2nc(-c3ccccc3)ns2)CC1", "values": [{"measurement": "lowest phenotypically active concentration", "setting": "[7]", "result": 9, "unit": "µM"}, {"measurement": "lowest phenotypically active concentration", "setting": "[8]", "result": 9, "unit": "µM"}, {"measurement": "lowest phenotypically active concentration", "setting": "[3]", "result": 9, "unit": "µM"}]}, {"smiles": "C[C@H](NC(=O)c1sccc1OCc1ccc(Cl)cc1)c1ccccc1", "values": [{"measurement": "lowest phenotypically active concentration", "setting": "[5]", "result": 9, "unit": "µM"}, {"measurement": "lowest phenotypically active concentration", "setting": "[9]", "result": 3, "unit": "µM"}]}, {"smiles": "O=c1cc(N2CCOCC2)oc2c1ccc1ccccc12", "values": [{"measurement": "lowest phenotypically active concentration", "setting": "[6]", "result": 9, "unit": "µM"}]}, {"smiles": "COCCCOc1ccnc(CS(=O)c2nc3ccccc3[nH]2)c1C", "note": "(configuration not stated) [rabeprazole]", "values": [{"measurement": "lowest phenotypically active concentration", "setting": "[1]", "result": 9, "unit": "µM"}, {"measurement": "lowest phenotypically active concentration", "setting": "[3]", "result": 9, "unit": "µM"}]}, {"smiles": "O=C(/C=C/c1ccc(O)cc1)c1ccc(O)cc1O", "note": "[Isoliquiritigenin]", "values": [{"measurement": "lowest phenotypically active concentration", "setting": "[4]", "result": 9, "unit": "µM"}, {"measurement": "lowest phenotypically active concentration", "setting": "[2]", "result": 9, "unit": "µM"}, {"measurement": "lowest phenotypically active concentration", "setting": "[9]", "result": 9, "unit": "µM"}]}, {"smiles": "NCCCCNS(=O)(=O)c1ccc2c(Cl)cccc2c1", "note": "[W-13 hydrochloride]", "values": [{"measurement": "lowest phenotypically active concentration", "setting": "[6]", "result": 9, "unit": "µM"}]}, {"smiles": "NS(=O)(=O)C#Cc1ccccc1", "note": "[pifithrin-mu]", "values": [{"measurement": "lowest phenotypically active concentration", "setting": "[2]", "result": 3, "unit": "µM"}, {"measurement": "lowest phenotypically active concentration", "setting": "[6]", "result": 9, "unit": "µM"}]}, {"smiles": "Cc1cc2c(s1)Nc1ccccc1N=C2N1CCN(C)CC1", "note": "[Olanzapine]", "values": [{"measurement": "lowest phenotypically active concentration", "setting": "[3]", "result": 9, "unit": "µM"}]}, {"smiles": "Nc1ncnc2c1c(COc1cccc(Cl)c1)nn2C1CCOCC1", "values": [{"measurement": "lowest phenotypically active concentration", "setting": "[8]", "result": 9, "unit": "µM"}]}, {"smiles": "O=S(=O)(NCCCCCCc1ccccc1)c1cccc2c(Cl)cccc12", "values": [{"measurement": "lowest phenotypically active concentration", "setting": "[3]", "result": "≤ 0.3", "unit": "µM"}]}, {"smiles": "Oc1cc(O)cc(/C=C/c2ccc(O)c(O)c2)c1", "note": "[Piceatannol]", "values": [{"measurement": "lowest phenotypically active concentration", "setting": "[6]", "result": 9, "unit": "µM"}]}, {"smiles": "CN(C)CCOC(c1ccccc1)c1ccccc1", "note": "[diphenhydramine]", "values": [{"measurement": "lowest phenotypically active concentration", "setting": "[9]", "result": 9, "unit": "µM"}, {"measurement": "lowest phenotypically active concentration", "setting": "[6]", "result": 9, "unit": "µM"}]}, {"smiles": "COc1ccc(C[C@@H]2c3cc(OC)c(OC)cc3CC[N@+]2(C)CCC(=O)OCCCCCOC(=O)CC[N@@+]2(C)CCc3cc(OC)c(OC)cc3[C@H]2Cc2ccc(OC)c(OC)c2)cc1OC", "note": "[Cisatracurium besylate]", "values": [{"measurement": "lowest phenotypically active concentration", "setting": "[2]", "result": 9, "unit": "µM"}]}, {"smiles": "C#CCN[C@@H]1CCc2ccccc21", "note": "[rasagiline]", "values": [{"measurement": "lowest phenotypically active concentration", "setting": "[8]", "result": 9, "unit": "µM"}, {"measurement": "lowest phenotypically active concentration", "setting": "[3]", "result": 9, "unit": "µM"}, {"measurement": "lowest phenotypically active concentration", "setting": "[9]", "result": 9, "unit": "µM"}]}]}
